Experimental data: PubChem BioAssay AID1159580 (chemical genetic matrix, 2015)
The whole screen tested about 5,500 compounds, of which about 2,000 (36%) were called active. Another 18% or so got no clear call; they are omitted. No stated cut-off is given here; in the data, active means normalized growth mostly below about 0.91 (no sharp cut-off); inconclusive means no clear call, values can overlap the other calls; inactive means mostly above about 0.92. The list shows a part of the results.

Experiment: chemical genetic growth profiling, strain panel (AID 1159580);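 further: tested at 20 µM; growth read once vehicle control cultures reached saturation at 30 °C; 1 = growth at the plate median or of vehicle wells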
Details: growth OD
[1] = S. cerevisiae deletion strains, locus YCL061C, strain MRC1, stronger effect = lower value

Measured: normalized growth

c1ccc2c(c1)-c1cccc3cccc-2c13
inactive: S. cerevisiae deletion strains, locus YDL101C, strain DUN1, stronger effect = lower value 0.929 | S. cerevisiae deletion strains, locus YDR150W, strain NUM1, stronger effect = lower value 0.911 | S. cerevisiae deletion strains, locus YJL187C, strain SWE1, stronger effect = lower value 0.939 | S. cerevisiae deletion strains, locus YJR043C, strain POL32, stronger effect = lower value 0.929 | S. cerevisiae deletion strains, locus YMR219W, strain ESC1, stronger effect = lower value 0.949 | S. cerevisiae deletion strains, locus YMR263W, strain SAP30, stronger effect = lower value 0.916 | S. cerevisiae deletion strains, locus YOL006C, strain TOP1, stronger effect = lower value 0.764
active: S. cerevisiae deletion strains, locus YAL013W, strain DEP1, stronger effect = lower value 0.897 | S. cerevisiae deletion strains, locus YBR229C, strain ROT2, stronger effect = lower value 0.873 | [1] 0.876 | S. cerevisiae deletion strains, locus YDL134C, strain PPH21, stronger effect = lower value 0.873 | S. cerevisiae deletion strains, locus YEL061C, strain CIN8, stronger effect = lower value 0.787 | S. cerevisiae deletion strains, locus YGR078C, strain PAC10, stronger effect = lower value 0.855 | S. cerevisiae deletion strains, locus YHR030C, strain SLT2, stronger effect = lower value 0.34 | S. cerevisiae deletion strains, locus YHR087W, strain rtc3, stronger effect = lower value 0.826 | S. cerevisiae deletion strains, locus YJR075W, strain HOC1, stronger effect = lower value 0.771 | S. cerevisiae deletion strains, locus YKL190W, strain CNB1, stronger effect = lower value 0.767 | S. cerevisiae deletion strains, locus YLR039C, strain RIC1, stronger effect = lower value 0.363 | S. cerevisiae deletion strains, locus YLR058C, strain SHM2 (second series), stronger effect = lower value 0.923 | S. cerevisiae deletion strains, locus YLR085C, strain ARP6, stronger effect = lower value 0.318 | S. cerevisiae deletion strains, locus YLR262C, strain YPT6, stronger effect = lower value 0.313 | S. cerevisiae deletion strains, locus YML094W, strain GIM5, stronger effect = lower value 0.757 | S. cerevisiae deletion strains, locus YMR307W, strain GAS1, stronger effect = lower value 0.428 | S. cerevisiae deletion strains, locus YNL153C, strain GIM3, stronger effect = lower value 0.906 | S. cerevisiae deletion strains, locus YNL298W, strain CLA4 (second series), stronger effect = lower value 0.694 | S. cerevisiae deletion strains, locus YNL322C, strain KRE1, stronger effect = lower value 0.932 | S. cerevisiae deletion strains, locus YNR030W, strain Alg12, stronger effect = lower value 0.721 | S. cerevisiae deletion strains, locus YPL055C, strain LGE1, stronger effect = lower value 0.666 | S. cerevisiae deletion strains, locus YPL241C, strain CIN2, stronger effect = lower value 0.648 | S. cerevisiae deletion strains, locus YPR135W, strain CTF4, stronger effect = lower value 0.483 | S. cerevisiae strains, strain wild type, stronger effect = lower value 0.863

O=C1c2ccccc2-c2cccc3cccc1c23
active: S. cerevisiae deletion strains, locus YAL026C, strain drs2, stronger effect = lower value 0.896 | S. cerevisiae deletion strains, locus YBL061C, strain skt5, stronger effect = lower value 0.88 | S. cerevisiae deletion strains, locus YBR009C, strain hhf1, stronger effect = lower value 0.849 | S. cerevisiae deletion strains, locus YBR023C, strain chs3, stronger effect = lower value 0.855 | S. cerevisiae deletion strains, locus YBR231C, strain swc5, stronger effect = lower value 0.78 | S. cerevisiae deletion strains, locus YBR279W, strain paf1, stronger effect = lower value 0.884 | S. cerevisiae deletion strains, locus YCL011C, strain gbp2, stronger effect = lower value 0.874 | S. cerevisiae deletion strains, locus YCL016C, strain dcc1, stronger effect = lower value 0.823 | [1] 0.867 | S. cerevisiae deletion strains, locus YCL069W, strain vba3, stronger effect = lower value 0.924 | S. cerevisiae deletion strains, locus YDR137W, strain rgp1, stronger effect = lower value 0.756 | S. cerevisiae deletion strains, locus YDR195W, strain ref2 1.44 [resistant] | S. cerevisiae deletion strains, locus YDR392W, strain spt3, stronger effect = lower value 0.483 | S. cerevisiae deletion strains, locus YER155C, strain BEM2 (second series), stronger effect = lower value 0.716 | S. cerevisiae deletion strains, locus YFR010W, strain ubp6, stronger effect = lower value 0.833 | S. cerevisiae deletion strains, locus YGL173C, strain kem1, stronger effect = lower value 0.853 | S. cerevisiae deletion strains, locus YGL240W, strain doc1, stronger effect = lower value 0.868 | S. cerevisiae deletion strains, locus YGL253W, strain hxk2, stronger effect = lower value 0.822 | S. cerevisiae deletion strains, locus YHR013C, strain ard1, stronger effect = lower value 0.737 | S. cerevisiae deletion strains, locus YHR142W, strain chs7, stronger effect = lower value 0.62 | S. cerevisiae deletion strains, locus YJL092W, strain hpr5, stronger effect = lower value 0.899 | S. cerevisiae deletion strains, locus YJL095W, strain BCK1 (second series), stronger effect = lower value 0.854 | S. cerevisiae deletion strains, locus YJL164C, strain tpk1, stronger effect = lower value 0.868 | S. cerevisiae deletion strains, locus YJL166W, strain qcr8, stronger effect = lower value 0.841 | S. cerevisiae deletion strains, locus YKL160W, strain elf1, stronger effect = lower value 0.829 | S. cerevisiae deletion strains, locus YLL001W, strain dnm1, stronger effect = lower value 0.89 | S. cerevisiae deletion strains, locus YLR027C, strain aat2, stronger effect = lower value 0.875 | S. cerevisiae deletion strains, locus YLR221C, strain rsa3, stronger effect = lower value 0.875 | S. cerevisiae deletion strains, locus YLR258W, strain gsy2, stronger effect = lower value 0.9 | S. cerevisiae deletion strains, locus YLR262C, strain YPT6 (second series), stronger effect = lower value 0.747 | S. cerevisiae deletion strains, locus YLR320W, strain mms22, stronger effect = lower value 0.714 | S. cerevisiae deletion strains, locus YMR058W, strain fet3, stronger effect = lower value 0.746 | S. cerevisiae deletion strains, locus YNL071W, strain lat1, stronger effect = lower value 0.685 | S. cerevisiae deletion strains, locus YNL248C, strain rpa49, stronger effect = lower value 0.677 | S. cerevisiae deletion strains, locus YOR070C, strain gyp1, stronger effect = lower value 0.904 | S. cerevisiae deletion strains, locus YOR083W, strain WHI5, stronger effect = lower value 0.786 | S. cerevisiae deletion strains, locus YOR106W, strain vam3, stronger effect = lower value 0.693 | S. cerevisiae deletion strains, locus YOR270C, strain vph1, stronger effect = lower value 0.341 | S. cerevisiae deletion strains, locus YOR290C, strain snf2, stronger effect = lower value 0.856 | S. cerevisiae deletion strains, locus YPL051W, strain arl3, stronger effect = lower value 0.739 | S. cerevisiae deletion strains, locus YPL078C, strain atp4, stronger effect = lower value 0.787 | S. cerevisiae deletion strains, locus YPL106C, strain sse1, stronger effect = lower value 0.74
inactive: S. cerevisiae deletion strains, locus YAL021C, strain ccr4, stronger effect = lower value 0.946 | S. cerevisiae deletion strains, locus YAL030W, strain snc1, stronger effect = lower value 0.954 | S. cerevisiae deletion strains, locus YBR171W, strain sec66, stronger effect = lower value 0.964 | S. cerevisiae deletion strains, locus YCR088W, strain abp1, stronger effect = lower value 1.01 | S. cerevisiae deletion strains, locus YDL005C, strain med2, stronger effect = lower value 0.961 | S. cerevisiae deletion strains, locus YDL040C, strain nat1, stronger effect = lower value 0.974 | S. cerevisiae deletion strains, locus YDR001C, strain nth1, stronger effect = lower value 0.988 | S. cerevisiae deletion strains, locus YDR069C, strain doa4, stronger effect = lower value 0.905 | S. cerevisiae deletion strains, locus YDR159W, strain sac3, stronger effect = lower value 0.881 | S. cerevisiae deletion strains, locus YDR297W, strain sur2, stronger effect = lower value 0.965 | S. cerevisiae deletion strains, locus YDR334W, strain swr1, stronger effect = lower value 0.923 | S. cerevisiae deletion strains, locus YDR335W, strain msn5, stronger effect = lower value 0.952 | S. cerevisiae deletion strains, locus YEL003W, strain gim4, stronger effect = lower value 0.967 | S. cerevisiae deletion strains, locus YEL037C, strain rad23, stronger effect = lower value 0.945 | S. cerevisiae deletion strains, locus YEL061C, strain CIN8 (second series), stronger effect = lower value 0.953 | S. cerevisiae deletion strains, locus YER015W, strain faa2, stronger effect = lower value 0.939 | S. cerevisiae deletion strains, locus YER016W, strain bim1, stronger effect = lower value 0.977 | S. cerevisiae deletion strains, locus YER111C, strain swi4, stronger effect = lower value 0.968 | S. cerevisiae deletion strains, locus YGL167C, strain pmr1, stronger effect = lower value 0.97 | S. cerevisiae deletion strains, locus YGL227W, strain vid30, stronger effect = lower value 0.99 | S. cerevisiae deletion strains, locus YHR027C, strain rpn1, stronger effect = lower value 0.956 | S. cerevisiae deletion strains, locus YJL115W, strain asf1, stronger effect = lower value 0.91 | S. cerevisiae deletion strains, locus YJL129C, strain trk1, stronger effect = lower value 1.02 | S. cerevisiae deletion strains, locus YJL154C, strain vps35, stronger effect = lower value 0.988 | S. cerevisiae deletion strains, locus YKR026C, strain gcn3, stronger effect = lower value 0.965 | S. cerevisiae deletion strains, locus YKR091W, strain srl3, stronger effect = lower value 0.977 | S. cerevisiae deletion strains, locus YLL026W, stronger effect = lower value 0.932 | S. cerevisiae deletion strains, locus YLL041C, strain sdh2, stronger effect = lower value 0.994 | S. cerevisiae deletion strains, locus YLR342W, strain FKS1, stronger effect = lower value 0.966 | S. cerevisiae deletion strains, locus YLR357W, strain rsc2, stronger effect = lower value 0.985 | S. cerevisiae deletion strains, locus YLR370C, strain arc18, stronger effect = lower value 0.931 | S. cerevisiae deletion strains, locus YLR384C, strain iki3, stronger effect = lower value 0.978 | S. cerevisiae deletion strains, locus YML120C, strain ndi1, stronger effect = lower value 0.949 | S. cerevisiae deletion strains, locus YMR125W, strain sto1, stronger effect = lower value 0.9 | S. cerevisiae deletion strains, locus YMR129W, stronger effect = lower value 0.973 | S. cerevisiae deletion strains, locus YMR205C, strain PFK2, stronger effect = lower value 0.935 | S. cerevisiae deletion strains, locus YMR231W, strain pep5, stronger effect = lower value 0.954 | S. cerevisiae deletion strains, locus YNL209W, strain ssb2, stronger effect = lower value 0.928 | S. cerevisiae deletion strains, locus YNL322C, strain KRE1 (second series), stronger effect = lower value 0.966 | S. cerevisiae deletion strains, locus YNR049C, strain mso1, stronger effect = lower value 0.986 | S. cerevisiae deletion strains, locus YOR001W, strain rrp6, stronger effect = lower value 0.911 | S. cerevisiae deletion strains, locus YOR080W, strain dia2, stronger effect = lower value 0.981 | S. cerevisiae deletion strains, locus YOR265W, strain rbl2, stronger effect = lower value 0.967 | S. cerevisiae deletion strains, locus YPL240C, strain hsp82, stronger effect = lower value 0.979
